Paper PMC7862700, “An all-to-all approach to the identification of sequence-specific readers for epigenetic DNA modifications on cytosine”

Experiments:
Test in all cases: DAPPL (digital affinity profiling via proximity ligation, sequencing); 10 mM Tris-HCl pH 7.5, 50 mM NaCl, 1 mM DTT, 4% glycerol, room temperature, 30 min; GST-TFs on glutathione beads, 16-mer random dsDNA library, 0.1% formaldehyde crosslink after washing; high values mean tight binding
[1] = target: T1, FEV (Homo sapiens, UniProt Q99581 1-238); conditions: protein: recombinant; tags: N-terminal GST; dsDNA, one strand shown
T1 sequence: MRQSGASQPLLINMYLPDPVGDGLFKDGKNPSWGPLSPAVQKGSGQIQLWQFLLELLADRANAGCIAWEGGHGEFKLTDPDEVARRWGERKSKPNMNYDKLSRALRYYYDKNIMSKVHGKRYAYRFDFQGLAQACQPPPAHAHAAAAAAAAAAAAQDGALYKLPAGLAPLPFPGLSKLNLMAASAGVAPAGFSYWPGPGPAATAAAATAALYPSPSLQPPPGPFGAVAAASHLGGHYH
Procedure, shortened: (§1)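 Human transcription factors were made in yeast as GST fusions, captured on glutathione beads and barcoded with DNA. With a tag-only sample included, the pool was incubated with 200 nmole of a random double-stranded 16-mer DNA library in Tris/NaCl/DTT/glycerol buffer at room temperature for 30 min, then crosslinked with 0.1% formaldehyde after washing, ligated by proximity, amplified and sequenced. For binding signal, each hexamer's read frequency for a factor is divided by its frequency for the tag-only sample.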

[2] = target: ETV5 (Homo sapiens, UniProt P41161 1-510); conditions: protein: recombinant; tags: N-terminal GST; dsDNA, one strand shown
Procedure, shortened: as §1

[3] = target: HSF1 (Homo sapiens, UniProt Q00613 1-529); conditions: protein: recombinant; tags: N-terminal GST; chain copies: 3; dsDNA, one strand shown
Procedure, shortened: as §1

[4] = target: T2, SPIC (Homo sapiens, UniProt Q8N5J4 1-248); conditions: protein: recombinant; tags: N-terminal GST; dsDNA, one strand shown
T2 sequence: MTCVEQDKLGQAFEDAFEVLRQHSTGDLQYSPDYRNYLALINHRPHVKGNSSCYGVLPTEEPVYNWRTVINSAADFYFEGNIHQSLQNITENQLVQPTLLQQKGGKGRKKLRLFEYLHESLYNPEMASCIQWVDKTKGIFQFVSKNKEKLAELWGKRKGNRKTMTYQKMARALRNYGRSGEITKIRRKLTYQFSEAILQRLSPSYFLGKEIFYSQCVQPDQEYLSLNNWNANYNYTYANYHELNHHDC
Procedure, shortened: as §1

[5] = target: ELF4 (Homo sapiens, UniProt Q99607 1-663); conditions: protein: recombinant; tags: N-terminal GST; dsDNA, one strand shown
Procedure, shortened: as §1

[6] = target: T3, ELK4 (Homo sapiens, UniProt P28324-2 1-405); conditions: protein: recombinant; tags: N-terminal GST; dsDNA, one strand shown
T3 sequence: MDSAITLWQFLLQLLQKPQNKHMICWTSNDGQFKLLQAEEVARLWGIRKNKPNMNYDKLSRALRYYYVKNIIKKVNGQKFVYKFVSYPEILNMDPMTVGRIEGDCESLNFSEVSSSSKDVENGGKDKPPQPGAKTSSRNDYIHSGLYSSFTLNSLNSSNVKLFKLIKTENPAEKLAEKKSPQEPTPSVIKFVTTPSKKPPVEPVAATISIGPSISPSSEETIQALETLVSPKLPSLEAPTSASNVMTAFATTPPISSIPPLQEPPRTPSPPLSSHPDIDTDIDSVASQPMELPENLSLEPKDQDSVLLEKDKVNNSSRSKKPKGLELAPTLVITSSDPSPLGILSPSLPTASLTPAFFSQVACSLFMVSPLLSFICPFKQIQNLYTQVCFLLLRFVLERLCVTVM
Procedure, shortened: as §1

[7] = target: T4, ETV2 (Homo sapiens, UniProt O00321 1-342); conditions: protein: recombinant; tags: N-terminal GST; dsDNA, one strand shown
T4 sequence: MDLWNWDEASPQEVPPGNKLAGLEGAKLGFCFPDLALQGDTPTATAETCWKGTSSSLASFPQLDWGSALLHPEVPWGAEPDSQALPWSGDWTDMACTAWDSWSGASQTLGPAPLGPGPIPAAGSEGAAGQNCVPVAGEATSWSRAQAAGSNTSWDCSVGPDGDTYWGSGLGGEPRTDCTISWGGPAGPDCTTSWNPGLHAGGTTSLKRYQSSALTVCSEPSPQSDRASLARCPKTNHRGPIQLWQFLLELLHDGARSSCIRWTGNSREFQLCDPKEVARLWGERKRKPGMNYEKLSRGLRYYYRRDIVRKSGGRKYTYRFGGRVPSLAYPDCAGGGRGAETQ
Procedure, shortened: as §1

[8] = target: T5, ELF3 (Homo sapiens, UniProt P78545 1-371); conditions: protein: recombinant; tags: N-terminal GST; dsDNA, one strand shown
T5 sequence: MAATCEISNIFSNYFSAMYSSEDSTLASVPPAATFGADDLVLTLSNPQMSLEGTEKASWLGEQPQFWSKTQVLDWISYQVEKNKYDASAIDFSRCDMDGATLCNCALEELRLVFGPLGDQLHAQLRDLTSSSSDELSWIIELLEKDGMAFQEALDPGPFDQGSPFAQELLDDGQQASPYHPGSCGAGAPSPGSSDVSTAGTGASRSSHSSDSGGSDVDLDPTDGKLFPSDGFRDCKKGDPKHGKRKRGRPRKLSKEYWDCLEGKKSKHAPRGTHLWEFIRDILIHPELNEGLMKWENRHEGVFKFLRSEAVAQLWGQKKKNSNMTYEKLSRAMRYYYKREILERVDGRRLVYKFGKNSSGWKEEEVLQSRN
Procedure, shortened: as §1

[9] = target: CRX (Homo sapiens, UniProt O43186 1-299); conditions: protein: recombinant; tags: N-terminal GST; dsDNA, one strand shown
Procedure, shortened: as §1

[10] = target: ETV1 (Homo sapiens, UniProt P50549 1-477); conditions: protein: recombinant; tags: N-terminal GST; dsDNA, one strand shown
Procedure, shortened: as §1

[11] = target: T6, ERF (Homo sapiens, UniProt P50548 1-548); conditions: protein: recombinant; tags: N-terminal GST; dsDNA, one strand shown
T6 sequence: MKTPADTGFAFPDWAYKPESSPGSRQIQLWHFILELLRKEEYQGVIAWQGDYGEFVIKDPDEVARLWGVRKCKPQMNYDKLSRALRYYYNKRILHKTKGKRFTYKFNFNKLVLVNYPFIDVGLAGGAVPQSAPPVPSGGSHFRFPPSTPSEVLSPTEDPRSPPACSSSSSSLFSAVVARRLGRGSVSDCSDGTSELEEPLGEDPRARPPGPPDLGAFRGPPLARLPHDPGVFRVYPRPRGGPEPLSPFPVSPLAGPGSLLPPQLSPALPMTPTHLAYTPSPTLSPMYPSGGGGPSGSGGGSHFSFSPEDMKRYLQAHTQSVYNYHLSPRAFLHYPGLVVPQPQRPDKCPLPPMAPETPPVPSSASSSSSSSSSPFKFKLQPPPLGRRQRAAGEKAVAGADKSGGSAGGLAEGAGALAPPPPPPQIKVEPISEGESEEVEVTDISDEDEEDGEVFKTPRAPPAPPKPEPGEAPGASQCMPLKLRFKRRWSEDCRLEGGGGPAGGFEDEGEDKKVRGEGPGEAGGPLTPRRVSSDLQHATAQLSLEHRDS
Procedure, shortened: as §1

[12] = target: T7, ETV3L (Homo sapiens, UniProt Q6ZN32 1-361); conditions: protein: recombinant; tags: N-terminal GST; dsDNA, one strand shown
T7 sequence: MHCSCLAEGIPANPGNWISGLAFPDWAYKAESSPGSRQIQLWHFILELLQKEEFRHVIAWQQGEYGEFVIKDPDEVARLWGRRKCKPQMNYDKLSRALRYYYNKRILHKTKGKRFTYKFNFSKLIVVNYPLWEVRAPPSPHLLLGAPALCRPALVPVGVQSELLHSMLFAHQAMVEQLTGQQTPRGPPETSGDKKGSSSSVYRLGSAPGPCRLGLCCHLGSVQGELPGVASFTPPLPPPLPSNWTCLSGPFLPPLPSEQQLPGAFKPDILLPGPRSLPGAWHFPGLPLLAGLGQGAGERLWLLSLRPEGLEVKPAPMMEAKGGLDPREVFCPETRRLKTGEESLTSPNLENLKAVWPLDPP
Procedure, shortened: as §1

[13] = target: T8, ETS2 (Homo sapiens, UniProt P15036 1-469); conditions: protein: recombinant; tags: N-terminal GST; dsDNA, one strand shown
T8 sequence: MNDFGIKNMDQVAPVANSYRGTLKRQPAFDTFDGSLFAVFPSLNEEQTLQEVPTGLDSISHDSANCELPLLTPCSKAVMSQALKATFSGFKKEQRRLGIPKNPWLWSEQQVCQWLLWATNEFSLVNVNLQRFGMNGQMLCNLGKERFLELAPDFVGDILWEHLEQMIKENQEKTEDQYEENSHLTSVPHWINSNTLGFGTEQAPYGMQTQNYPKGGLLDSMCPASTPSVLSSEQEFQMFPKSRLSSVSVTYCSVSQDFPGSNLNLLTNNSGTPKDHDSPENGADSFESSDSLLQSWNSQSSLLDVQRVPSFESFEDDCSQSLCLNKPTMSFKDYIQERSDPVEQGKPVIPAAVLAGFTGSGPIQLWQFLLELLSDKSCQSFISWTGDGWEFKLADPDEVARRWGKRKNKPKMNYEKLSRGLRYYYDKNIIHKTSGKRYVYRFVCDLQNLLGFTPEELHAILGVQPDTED
Procedure, shortened: as §1

[14] = target: T9, SPDEF (Homo sapiens, UniProt O95238 1-335); conditions: protein: recombinant; tags: N-terminal GST; dsDNA, one strand shown
T9 sequence: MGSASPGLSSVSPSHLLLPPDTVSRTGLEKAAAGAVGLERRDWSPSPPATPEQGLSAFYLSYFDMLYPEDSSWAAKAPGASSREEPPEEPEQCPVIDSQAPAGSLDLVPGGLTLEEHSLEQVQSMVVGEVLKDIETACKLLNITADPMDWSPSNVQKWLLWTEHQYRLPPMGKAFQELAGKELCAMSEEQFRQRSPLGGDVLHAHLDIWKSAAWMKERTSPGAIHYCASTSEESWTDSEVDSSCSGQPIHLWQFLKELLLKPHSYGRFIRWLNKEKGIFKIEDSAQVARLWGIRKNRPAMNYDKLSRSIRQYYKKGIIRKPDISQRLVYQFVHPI
Procedure, shortened: as §1

[15] = target: T10, ETV7 (Homo sapiens, UniProt Q9Y603 1-341); conditions: protein: recombinant; tags: N-terminal GST; dsDNA, one strand shown
T10 sequence: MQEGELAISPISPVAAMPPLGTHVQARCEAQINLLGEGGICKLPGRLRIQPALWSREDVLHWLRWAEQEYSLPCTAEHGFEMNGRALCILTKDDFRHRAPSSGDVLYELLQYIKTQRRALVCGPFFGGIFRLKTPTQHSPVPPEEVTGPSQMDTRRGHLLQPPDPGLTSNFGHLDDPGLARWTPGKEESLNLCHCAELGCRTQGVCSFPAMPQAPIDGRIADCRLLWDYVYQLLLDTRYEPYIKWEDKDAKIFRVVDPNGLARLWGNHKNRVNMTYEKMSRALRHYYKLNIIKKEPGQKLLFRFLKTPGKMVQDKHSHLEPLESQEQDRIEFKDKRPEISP
Procedure, shortened: as §1

[16] = target: T11, ELF5 (Homo sapiens, UniProt Q9UKW6-2 1-255); conditions: protein: recombinant; tags: N-terminal GST; dsDNA, one strand shown
T11 sequence: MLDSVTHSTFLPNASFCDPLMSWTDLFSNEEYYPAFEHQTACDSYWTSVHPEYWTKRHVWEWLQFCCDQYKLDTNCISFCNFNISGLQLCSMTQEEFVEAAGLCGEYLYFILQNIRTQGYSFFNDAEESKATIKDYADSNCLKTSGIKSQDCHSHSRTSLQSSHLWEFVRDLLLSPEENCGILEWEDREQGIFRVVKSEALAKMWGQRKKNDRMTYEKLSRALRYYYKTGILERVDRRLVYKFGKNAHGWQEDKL
Procedure, shortened: as §1

[17] = target: T12, ETV3 (Homo sapiens, UniProt P41162-2 1-143); conditions: protein: recombinant; tags: N-terminal GST; dsDNA, one strand shown
T12 sequence: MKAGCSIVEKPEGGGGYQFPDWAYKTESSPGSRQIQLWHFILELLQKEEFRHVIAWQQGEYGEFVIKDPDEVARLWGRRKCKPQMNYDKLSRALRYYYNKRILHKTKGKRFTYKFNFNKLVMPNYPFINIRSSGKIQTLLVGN
Procedure, shortened: as §1

[18] = target: ETV6 (Homo sapiens, UniProt P41212 1-452); conditions: protein: recombinant; tags: N-terminal GST; dsDNA, one strand shown
Procedure, shortened: as §1

Sequence of ELF4 (Q99607 whole entry): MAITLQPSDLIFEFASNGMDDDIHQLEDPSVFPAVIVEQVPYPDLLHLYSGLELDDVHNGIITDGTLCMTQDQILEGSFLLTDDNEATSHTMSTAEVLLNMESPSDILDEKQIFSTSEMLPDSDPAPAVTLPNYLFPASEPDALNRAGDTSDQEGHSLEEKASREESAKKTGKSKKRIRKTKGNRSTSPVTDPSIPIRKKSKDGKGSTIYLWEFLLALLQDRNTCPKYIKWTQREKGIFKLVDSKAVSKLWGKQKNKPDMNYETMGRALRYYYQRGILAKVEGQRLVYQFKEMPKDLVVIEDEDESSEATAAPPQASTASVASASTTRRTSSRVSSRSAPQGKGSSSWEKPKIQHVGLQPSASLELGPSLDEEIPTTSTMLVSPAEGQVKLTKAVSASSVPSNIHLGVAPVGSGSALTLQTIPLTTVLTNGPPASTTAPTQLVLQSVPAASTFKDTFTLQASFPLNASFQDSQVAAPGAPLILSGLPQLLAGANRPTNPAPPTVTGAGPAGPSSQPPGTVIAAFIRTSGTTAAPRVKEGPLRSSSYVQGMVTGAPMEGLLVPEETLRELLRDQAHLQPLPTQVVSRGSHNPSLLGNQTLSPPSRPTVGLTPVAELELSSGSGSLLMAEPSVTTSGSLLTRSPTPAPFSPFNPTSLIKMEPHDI
Sequence of HSF1 (Q00613 whole entry): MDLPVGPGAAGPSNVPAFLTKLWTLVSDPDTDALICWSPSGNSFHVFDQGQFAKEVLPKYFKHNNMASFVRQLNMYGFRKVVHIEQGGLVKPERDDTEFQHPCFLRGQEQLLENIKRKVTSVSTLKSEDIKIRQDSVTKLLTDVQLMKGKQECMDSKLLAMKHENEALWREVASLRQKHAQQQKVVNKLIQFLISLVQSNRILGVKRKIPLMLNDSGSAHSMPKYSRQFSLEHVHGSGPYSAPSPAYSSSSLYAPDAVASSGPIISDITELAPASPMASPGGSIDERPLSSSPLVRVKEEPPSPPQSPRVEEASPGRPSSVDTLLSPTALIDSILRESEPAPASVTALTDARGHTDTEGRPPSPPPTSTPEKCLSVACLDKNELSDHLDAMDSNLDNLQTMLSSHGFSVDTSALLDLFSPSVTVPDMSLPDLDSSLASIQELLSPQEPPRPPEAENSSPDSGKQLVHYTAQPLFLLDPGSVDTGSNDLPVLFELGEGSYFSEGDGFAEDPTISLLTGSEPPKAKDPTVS
Sequence of ETV6 (P41212 whole entry): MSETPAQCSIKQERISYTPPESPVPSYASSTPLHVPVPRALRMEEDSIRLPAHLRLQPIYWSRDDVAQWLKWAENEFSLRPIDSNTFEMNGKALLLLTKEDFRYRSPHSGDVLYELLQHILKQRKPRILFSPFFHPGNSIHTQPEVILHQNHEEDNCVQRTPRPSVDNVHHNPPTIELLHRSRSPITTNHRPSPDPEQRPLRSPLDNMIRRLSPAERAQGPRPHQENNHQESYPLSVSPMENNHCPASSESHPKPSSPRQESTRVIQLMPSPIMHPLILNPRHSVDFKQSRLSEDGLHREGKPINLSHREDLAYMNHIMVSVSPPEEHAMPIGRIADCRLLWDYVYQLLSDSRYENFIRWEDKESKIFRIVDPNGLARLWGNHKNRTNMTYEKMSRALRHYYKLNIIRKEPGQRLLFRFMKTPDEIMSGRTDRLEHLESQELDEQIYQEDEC
Sequence of ETV1 (P50549 whole entry): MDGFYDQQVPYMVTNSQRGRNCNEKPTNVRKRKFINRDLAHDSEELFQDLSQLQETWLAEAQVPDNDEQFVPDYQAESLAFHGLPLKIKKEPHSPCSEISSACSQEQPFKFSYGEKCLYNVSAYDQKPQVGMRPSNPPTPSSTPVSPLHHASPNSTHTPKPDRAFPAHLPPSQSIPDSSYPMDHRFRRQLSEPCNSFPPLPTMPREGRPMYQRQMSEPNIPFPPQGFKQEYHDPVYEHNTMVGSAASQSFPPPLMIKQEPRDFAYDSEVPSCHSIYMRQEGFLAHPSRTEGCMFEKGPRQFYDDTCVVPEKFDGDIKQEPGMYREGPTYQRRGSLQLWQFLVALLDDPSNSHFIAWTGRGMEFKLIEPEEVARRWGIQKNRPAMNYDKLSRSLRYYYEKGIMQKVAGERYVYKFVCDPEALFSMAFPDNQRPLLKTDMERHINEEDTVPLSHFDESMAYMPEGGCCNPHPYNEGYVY
Sequence of ETV5 (P41161 whole entry): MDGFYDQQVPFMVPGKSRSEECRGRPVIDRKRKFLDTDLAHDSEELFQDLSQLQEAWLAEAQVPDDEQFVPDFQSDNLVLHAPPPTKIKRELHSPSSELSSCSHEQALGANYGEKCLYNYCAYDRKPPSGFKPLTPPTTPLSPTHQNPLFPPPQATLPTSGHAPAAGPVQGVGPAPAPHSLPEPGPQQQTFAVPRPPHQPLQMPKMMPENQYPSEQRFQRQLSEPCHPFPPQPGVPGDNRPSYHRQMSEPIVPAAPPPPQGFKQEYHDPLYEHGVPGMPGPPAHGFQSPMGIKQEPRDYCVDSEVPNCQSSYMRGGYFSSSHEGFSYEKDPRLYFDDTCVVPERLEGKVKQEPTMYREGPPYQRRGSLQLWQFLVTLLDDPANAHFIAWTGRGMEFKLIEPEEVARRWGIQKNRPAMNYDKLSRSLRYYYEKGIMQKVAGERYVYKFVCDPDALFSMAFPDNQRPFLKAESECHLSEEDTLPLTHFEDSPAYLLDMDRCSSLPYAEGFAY
Sequence of CRX (O43186 whole entry): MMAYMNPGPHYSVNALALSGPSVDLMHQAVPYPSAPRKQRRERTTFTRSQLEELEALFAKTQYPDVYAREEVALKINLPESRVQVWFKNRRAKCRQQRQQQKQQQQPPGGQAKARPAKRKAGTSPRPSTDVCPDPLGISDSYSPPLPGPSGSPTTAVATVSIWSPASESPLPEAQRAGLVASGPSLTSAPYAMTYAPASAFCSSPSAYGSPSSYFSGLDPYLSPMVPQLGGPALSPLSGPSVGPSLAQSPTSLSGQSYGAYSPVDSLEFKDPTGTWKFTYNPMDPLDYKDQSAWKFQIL

Sequence: GAAATA
- binding signal [1]: 1.54 fold enrichment (6-mer frequency, TF over GST control)
- binding signal [2]: 1.63 fold enrichment (6-mer frequency, TF over GST control)
- binding signal [3]: 1.21 fold enrichment (6-mer frequency, TF over GST control)
- binding signal [4]: 1.43 fold enrichment (6-mer frequency, TF over GST control)
- binding signal [5]: 1.35 fold enrichment (6-mer frequency, TF over GST control)
- binding signal [6]: 1.39 fold enrichment (6-mer frequency, TF over GST control)
- binding signal [7]: 1.42 fold enrichment (6-mer frequency, TF over GST control)
- binding signal [8]: 1.62 fold enrichment (6-mer frequency, TF over GST control)
- binding signal [9]: 1.11 fold enrichment (6-mer frequency, TF over GST control)
- binding signal [10]: 1.54 fold enrichment (6-mer frequency, TF over GST control)
- binding signal [11]: 1.45 fold enrichment (6-mer frequency, TF over GST control)
- binding signal [12]: 1.48 fold enrichment (6-mer frequency, TF over GST control)
- binding signal [13]: 1.51 fold enrichment (6-mer frequency, TF over GST control)
- binding signal [14]: 1.52 fold enrichment (6-mer frequency, TF over GST control)
- binding signal [15]: 1.6 fold enrichment (6-mer frequency, TF over GST control)
- binding signal [16]: 1.73 fold enrichment (6-mer frequency, TF over GST control)
- binding signal [17]: 1.54 fold enrichment (6-mer frequency, TF over GST control)
- binding signal [18]: 1.75 fold enrichment (6-mer frequency, TF over GST control)
